# Screening results: PubChem BioAssay, National Center for Advancing Translational Sciences (NCATS)
# TDP-43 tox inh – qHTS of TDP-43 Inhibitors: NCGC Sytravon Library Screen. 0.45% of 45,000 active. Potency, µM (highest dose often 46.1 µM), most hits filed as activators. yeast TDP-43 toxicity rescue, BacTiter-Glo growth, 24 h; active = well fitted activation curve with a large enough effect; also: 0% is about no effect; nearly all actives have a fitted effect of over 55% in size
#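 TDP-43-expressing yeast, pregrown in raffinose, seeded at OD600 0.02 in galactose medium with compound for 24 hr at 30 deg C. Growth read by BacTiter-Glo luminescence, so rescue of toxicity appears as activation.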
# Active calls of the source: *; i = inactive. Only a selection was taken, and hits are over-represented in it overall. Potency is read from the fitted curve at half-maximal effect.
SMILES,TDP-43 tox inh
COc1ccc(-c2nc(CNS(=O)(=O)c3ccccc3)cs2)cc1,i
COc1ccccc1Oc1ccnc2cc(Cl)ccc12,i
CNc1cncc(-c2ccccc2CO)n1,i
Cn1c(SCC(=O)Nc2ccccc2)nnc1C(F)(F)F,i
O=C(O)Cc1sc(Nc2ccc(Cl)cc2)nc1-c1cccs1,i
O=C(NCC1CCCCC1)c1cccc([N+](=O)[O-])c1,i
O=C(O)c1nn(CCOc2ccc(Cl)cc2Cl)c(=O)c2ccccc12,i
Cc1ccc(-n2nnnc2SCC(=O)NNC(=O)c2ccc([N+](=O)[O-])cc2)cc1,i
NC1=NC(c2cccc(Cl)c2)n2c(nc3ccccc32)N1 (configuration not stated),i
COC(=O)N/N=C/c1ccccc1OCCOc1ccc(OC)cc1,i
COc1cc2c(cc1OC)CN(C(=O)Nc1ccccc1Cl)CC2,13µM*
Cc1c(CCNC(=O)C(C)(C)C)sc2nc(-c3ccc(F)cc3)nn12,i
O=C(NCC1CCOCC1)c1cccc2c(-c3cccnc3)coc12,i
CCCC(=O)N(c1ccc2oc(-c3ccccc3)c(C(=O)OCC)c2c1)S(=O)(=O)c1ccc(C)cc1,i
CCCCn1nc(NC(=O)c2cccc(Cl)c2)c2cc3cccc(C)c3nc21,i
Cc1nc([N+](=O)[O-])c(C(=O)OCc2ccccc2)n1C,i
CCN(CC)c1cc(C)c2cc(NC(=O)c3ccccc3OC)ccc2n1,i
NS(=O)(=O)c1ccc(O)c(NC(=O)c2ccc([N+](=O)[O-])cc2)c1,i
Fc1ccc(Nc2ncnc3sccc23)cc1,11µM*
Cc1c2cnn(-c3ccccc3)c(=O)c2c(C)n1CC(=O)NCc1ccccc1Br,i
O=C(Cc1cccs1)Nc1nc2ccccc2s1,16µM*
Fc1ccccc1-n1ncc2c1ncn1nc(Cc3ccccc3)nc21,11µM*
O/N=C/c1ccc(OCc2ccccc2)c(Cl)c1,10µM*
CNc1cncc(-c2ccccc2NC(C)=O)n1,i
S=c1[nH]cnc2scc(-c3ccc(Br)cc3)c12,i
SMILES,TDP-43 tox inh
O=C(COC(=O)CNC(=O)c1ccccc1)NC1CCCCC1,i
Cc1ccc(C(C)C)c(OCC(=O)Nc2cc(-c3nc4ccccc4[nH]3)ccc2C)c1,i
Cc1nc2ccc(S(=O)(=O)N(C)CC(=O)Nc3ccc(Br)c(C)c3)cc2s1,i
Cc1ccc(Nc2c3c(nc4nncn24)CCC3)cc1,13µM*
Cc1ccc([N+](=O)[O-])cc1NC(=S)NC(=O)c1cccnc1,i
COc1ccccc1NC(=O)CSc1nc(-c2ccc(C(C)(C)C)cc2)c(C#N)c(=O)[nH]1,i
CCCNS(=O)(=O)c1cc(-c2nnc3c4ccccc4c(C)nn23)ccc1OC,i
Cc1ccc(NC(=O)Nc2nnc(N(CC(C)C)CC(C)C)s2)cc1Cl,i
